Measurements reported in PubChem BioAssay (Tox21).
Records with an inconclusive call do not appear. The source made the active and inactive calls. Unless noted, calls come from the whole dose curve.

Assays:
[1] = qHTS assay to identify small molecule agonists of the vitamin D receptor (VDR) signaling pathway - cell viability counter screen (AID 743224; active = well fitted curve in the direction sought with a large enough effect in the repeat runs; an effect the other way counts as inactive or inconclusive; note: series mostly up to about 63 µM; % is set by controls: 0 for no effect and ±100 for the full control effect; nearly all actives have a fitted effect of over 50% in size)
Method in brief: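 Plated VDR-bla cells (4 h, 37C) received compound, incubated 16 h, then LiveBLAzer substrate 2 h RT; CellTiter-Glo added afterwards, luminescence read at 30 min.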

[2] = qHTS assay to identify small molecule antagonists of the vitamin D receptor (VDR) signaling pathway - cell viability counter screen (AID 743225; active = well fitted curve in the direction sought with a large enough effect in the repeat runs; an effect the other way counts as inactive or inconclusive; note: % is set by controls: 0 for no effect and ±100 for the full control effect; nearly all actives have a fitted effect of over 50% in size)
Method in brief: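 Same-well multiplex: following 16 h treatment of HEK 293T cells carrying a UAS-driven beta-lactamase reporter with compound and agonist (3 nM final), and a 2 h FRET substrate step, CellTiter-Glo was added and luminescence read after 30 min.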

[3] = qHTS assay to identify small molecule agonists of the NFkB signaling pathway (AID 1159509; active = well fitted curve in the direction sought with a large enough effect in the signal ratio in the repeat runs, not every such curve was filed as active; the % refers to the signal ratio; note: series mostly up to about 61 µM; % is set by controls: 0 for no effect and ±100 for the full control effect)
Method in brief: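 NFkB-bla ME-180 cells with a beta-lactamase reporter under an NF-kB response element were plated overnight, treated with compounds in DMSO for 5 hr at 37 C, then loaded with FRET substrate for 1.5 hr at room temperature.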

[4] = qHTS assay to identify small molecule agonists of the NFkB signaling pathway - cell viability counter screen (AID 1159515); note: series mostly up to about 61 µM; % is set by controls: 0 for no effect and ±100 for the full control effect; nearly all actives have a fitted effect of over 55% in size
Method in brief: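 Using the same wells as the NFkB reporter read, ME-180 NFkB-bla cells given compounds for 5 hr were assessed for viability via CellTiter-Glo, with luminescence taken after a 30 min room-temperature incubation.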

[5] = qHTS assay to identify small molecule agonists of the endoplasmic reticulum stress response signaling pathway (AID 1159516; active = well fitted activation curve with a large enough effect in the signal ratio in the repeat runs, not every such curve was filed as active; the % refers to the signal ratio; note: % is set by controls: 0 for no effect and ±100 for the full control effect)
Method in brief: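 An ESRE-bla HeLa cell assay: compounds were pin-transferred from DMSO onto overnight-plated cells and left 5 hr at 37 C. Substrate was then loaded for 2 hr at room temperature before reading fluorescence at 460 nm and 530 nm.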

[6] = qHTS assay to identify small molecule agonists of the endoplasmic reticulum stress response signaling pathway - cell viability counter screen (AID 1159517);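 note: HeLa cells carrying an ER stress response element beta-lactamase reporter; series mostly up to about 61 µM; % is set by controls: 0 for no effect and ±100 for the full control effect; nearly all actives have a fitted effect of over 50% in size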
Method in brief: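 Counter-screen wells were identical to the reporter wells. Cells were plated at 1,500 per well and dosed for 5 hr, then read for luminescence 30 min after CellTiter-Glo addition.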

[7] = biological target: Nuclear receptor ROR-gamma (Homo sapiens) (UniProt P51449); assay: qHTS assay to identify small molecule antagonists of the retinoid-related orphan receptor gamma (ROR-gamma) signaling pathway (AID 1159521; active = well fitted curve in the direction sought with a large enough effect in the repeat runs; an effect the other way counts as inactive or inconclusive;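 note: CHO cells with doxycycline inducible ROR-gamma driving an RORE luciferase reporter; top concentration of the series differs between compounds; % is set by controls: 0 for no effect and ±100 for the full control effect; nearly all actives have a fitted effect of over 50% in size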)
Method in brief: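 Inducible-expression reporter assay: doxycycline (1 uM final) switched on RORγ in CHO cells bearing a ROR response element-luciferase construct, with test compounds present from 2 h beforehand. Decreased luminescence after 16 h defined antagonist activity.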

[8] = qHTS assay to identify small molecule agonists of the AP-1 signaling pathway - cell viability counter screen (AID 1159525); note: nearly all actives have a fitted effect of over 55% in size
Method in brief: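 AP-1-bla ME-180 cells in Opti-MEM with 0.5% dialyzed FBS, compound exposure 5 h at 37 C in 15-point titration. Viability read in the same wells as ATP content by CellTiter-Glo luminescence, normalised to tetra-n-octylammonium bromide and DMSO controls.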

[9] = qHTS assay to identify small molecule agonists of the AP-1 signaling pathway (AID 1159526); note: % is set by controls: 0 for no effect and ±100 for the full control effect
[10] = qHTS assay to identify small molecule antagonists of the retinoid-related orphan receptor gamma (ROR-gamma) signaling pathway - cell viability counter screen (AID 1159520; active = well fitted curve in the direction sought with a large enough effect in the repeat runs; an effect the other way counts as inactive or inconclusive)
Method in brief: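 Tet-on ROR gamma CHO cells were given compounds for 2 hr, then doxycycline hyclate at 1 uM final, and incubated 16 hr at 37 C. Viability was measured as ATP content by CellTiter-Glo luminescence.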

CCCCCCCC/C=C\CCCCCCCC(=O)OCCCC
inactive: Potency [1] | outcome [2] | outcome [3] | outcome [4] | outcome [5] | Potency [6] | activity change, negative = inhibition [7] 12% [at 19 µM] | viability change, negative = cytotoxic [8] -3.05% [at 15.8 µM] | activation [9] -1.59% [at 15.8 µM]

CCN(CC)CC(=O)Nc1c(C)cccc1C
inactive: Potency [1] | outcome [3] | outcome [4] | outcome [5] | Potency [6] | outcome [7] | outcome [8] | outcome [9]

CCCOC(OCCC)OCCC
inactive: Potency [1] | outcome [3] | outcome [4] | outcome [5] | Potency [6] | outcome [7] | outcome [9]

COCCc1ccc(OCC2CO2)cc1 (stereo unspecified)
inactive: Potency [1] | outcome [2] | outcome [3] | outcome [4] | outcome [5] | Potency [6] | outcome [8] | outcome [9]

O=C1O[C@@H]2[C@@H](O)[C@H](O)O[C@@H]2[C@H]1O
inactive: Potency [1] | outcome [2] | outcome [3] | outcome [4] | outcome [5] | Potency [6] | outcome [8] | outcome [9]

CCn1ccc(NS(=O)(=O)c2ccc(N)cc2)nc1=O
inactive: Potency [1] | outcome [2] | outcome [3] | outcome [5] | Potency [6] | outcome [10] | outcome [7] | outcome [8] | outcome [9]

CC(CO)c1ccccc1 (stereo unspecified)
inactive: Potency [1] | outcome [3] | outcome [5] | Potency [6] | outcome [10] | outcome [7] | outcome [8] | outcome [9]

CCOCCOCCOCC
inactive: Potency [1] | outcome [3] | outcome [5] | Potency [6] | outcome [10] | outcome [7] | outcome [8] | outcome [9]

C=CCCCCCCCCCCCC
inactive: Potency [1] | outcome [2] | outcome [3] | outcome [5] | Potency [6] | outcome [10] | outcome [7] | outcome [8] | outcome [9]

Nc1ccc(S(=O)(=O)Nc2ccc(Cl)nn2)cc1
inactive: Potency [1] | outcome [4] | outcome [5] | Potency [6] | outcome [10] | outcome [7] | outcome [8] | outcome [9]

CC(=O)NCc1c(I)c(NC(C)=O)c(I)c(C(=O)O)c1I
inactive: Potency [1] | outcome [2] | outcome [3] | outcome [5] | Potency [6] | outcome [10] | outcome [8] | outcome [9]

COc1cc(NS(=O)(=O)c2ccc(N)cc2)nc(OC)n1
inactive: Potency [1] | outcome [2] | outcome [3] | outcome [5] | Potency [6] | outcome [10] | outcome [8] | outcome [9]

CCCCCCN
inactive: Potency [1] | outcome [4] | outcome [5] | Potency [6] | outcome [10] | outcome [7] | outcome [8] | outcome [9]

C=C(C)C(=O)OCCNC(C)(C)C
inactive: Potency [1] | outcome [2] | outcome [3] | outcome [5] | Potency [6] | outcome [10] | outcome [7] | outcome [8] | outcome [9]

COc1ccc2nc(SCc3ncc(C)c(OC)c3C)[nH]c2c1
inactive: Potency [1] | outcome [2] | outcome [3] | outcome [4] | outcome [5] | Potency [6] | outcome [9]

O=C(O)CCSSCCC(=O)O
inactive: Potency [1] | outcome [2] | outcome [3] | outcome [5] | Potency [6] | outcome [10] | outcome [7] | outcome [8] | outcome [9]

CCO[Si](CCCS)(OCC)OCC
inactive: Potency [1] | outcome [2] | outcome [3] | outcome [5] | Potency [6] | outcome [10] | outcome [7] | outcome [8] | outcome [9]

CC(C)CC(C)CC(C)CC(C)COC(=O)c1ccccc1C(=O)OCC(C)CC(C)CC(C)CC(C)C (stereo unspecified)
inactive: Potency [1] | outcome [2] | outcome [3] | outcome [5] | Potency [6] | outcome [10] | outcome [7] | outcome [8] | outcome [9]

CC(C)OC(=O)CCCCC(=O)OC(C)C
inactive: Potency [1] | outcome [2] | outcome [3] | outcome [5] | Potency [6] | outcome [10] | outcome [7] | outcome [8] | outcome [9]

COc1ccc(S(=O)(=O)N2c3ccc(Cl)cc3[C@@](O)(c3ccccc3Cl)[C@H]2C(=O)N2CCC[C@@H]2C(N)=O)cc1OC
inactive: outcome [4] | outcome [5] | Potency [6] | outcome [10] | outcome [7] | outcome [8] | outcome [9]

CC(C)CC(=O)O
inactive: outcome [2] | outcome [3] | outcome [5] | Potency [6] | outcome [10] | outcome [9]

COC(=O)CCc1ccc(OCC(O)CNC(C)C)cc1 (stereo unspecified)
inactive: Potency [1] | outcome [2] | outcome [3] | outcome [5] | Potency [6] | outcome [10] | outcome [7] | outcome [8] | outcome [9]

CCCCNc1ccc(C(=O)OCCN(C)C)cc1
inactive: Potency [1] | outcome [2] | outcome [3] | outcome [5] | Potency [6] | outcome [10] | outcome [7] | outcome [8] | outcome [9]

CCN1CCc2nc(N)oc2CC1
inactive: outcome [3] | outcome [5] | Potency [6] | outcome [10] | outcome [8] | outcome [9]

Cc1ccccc1OCC(O)CO (stereo unspecified)
inactive: Potency [1] | outcome [2] | outcome [3] | outcome [5] | Potency [6] | outcome [10] | outcome [9]

CCCCCCCCCCl
inactive: Potency [1] | outcome [2] | outcome [3] | outcome [5] | Potency [6] | outcome [10] | outcome [7] | outcome [8] | outcome [9]
